Sampled rows, rich in hits. Any-hit rate of the full collection: about 3.8%.
CBFb-RUNX1 inh – blocks binding between human CBF-beta and RUNX1 | Q01196+Q13951 | AlphaScreen CBFb-His/RUNX1-biotin binding, biochemical | Potency, µM (titrated, usually from 59.8 µM), inactives show at the highest dose activity, negative = inhibition, actives largely listed as inhibitors | 230,000 tested, under 10 active | AID 1477; further: % of control where 0% means no effect
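Compounds were screened at multiple concentrations against a preformed CBF-beta(His)/RUNX1(biotin) complex (30 nM of each) for 15 min at room temperature, followed by 90 min with nickel and streptavidin beads and AlphaScreen reading.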
VDR inhibitor – inhibitors of human vitamin D receptor; VDR-SRC2-3 peptide fluorescence polarization, 2 h; Potency, µM, without a hit: max response, negative = inhibition, hits mostly inhibitors; 400,000 tested, 0.93% active; AID 504847; further: potency means the concentration at half of the fitted maximal effect; on the % scale 0 is the no-effect control and ±100 the full control effect
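Inhibition of the VDR/SRC2-3 peptide interaction is quantified by fluorescence polarization. Compounds (23 nl, pintool) incubate with the reagents for 2 hours at ambient room temperature.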
MBNL1-CUG inh – blocks human MBNL1 binding to CUG repeat RNA | 280,000 tested, 0.036% active | TR-FRET MBNL1-His/biotin-(CUG)12 binding, 665/545 ratio | Potency, µM (highest dose often 57.5 µM), for the others: at the top dose activity change, negative = inhibition, actives largely listed as inhibitors | AID 2675; active means well fitted inhibition curve with a large enough effect in the signal ratio, with a control signal flat, not every such curve was filed as active; inconclusive means small, poorly fitted or top-dose-only effect, or effect the other way, or a change in a side signal; inactive means no such curve, though single readings can be large or run the other way; the % refers to the signal ratio; further: potency means the concentration at half of the fitted maximal effect; on the % scale 0 is the no-effect control and ±100 the full control effect
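Ratiometric TR-FRET (665 over 545 nm, excitation 340 nm) tracks disruption of MBNL1-His/biotin-(CUG)12 complex after 60 min at room temperature, with compounds at 92 nM to 58 uM final.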
PLK1 PBD inh – inhibitors of human PLK1 polo-box domain binding; Plk1 PBD binding of FITC phosphopeptide, fluorescence polarization; Potency, µM, for the others: max response, negative = inhibition, most hits filed as inhibitors; 360,000 tested, 2.8% active; further: potency means the concentration at half of the fitted maximal effect; series mostly up to about 57 µM; on the % scale 0 is the no-effect control and ±100 the full control effect; nearly all actives have a fitted effect of over 65% in size
KCNH2 WT inh – inhibitors of human wildtype KCNH2 potassium channel; Q12809; U2OS, BacMam KCNH2, thallium flux FluxOr; active compounds read low; activity change, % at 1.84 µM; 340,000 tested, 0.37% active; AID 720551;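 active means maximum activity change below -70%; inconclusive means maximum activity change between -70% and -50%; inactive means maximum activity change above -50%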; further: on the % scale 0 is the no-effect control and ±100 the full control effect
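U2OS cells were transduced with wild-type KCNH2 virus (2.03 x 10^8 / mL) for 4 h at room temperature, then cultured overnight at 37 C. Thallium flux was read with FluxOr dye. Rate constants were normalized to DMSO controls.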
KCNH2 3.1 inh – KCNH2 3.1 (human) potassium channel inhibition | AID 720553 | U2OS KCNH2 3.1, thallium flux FluxOr; active compounds read low | activity change, % (tested at about 1.8 µM) | 340,000 tested, 0.95% active;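 active means maximum activity change below -70%; inconclusive means maximum activity change from -70% to -50%; inactive means maximum activity change above -50%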;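 further: thallium influx rate constant from kinetic fluorescence after stimulation buffer; on the % scale 0 is the no-effect control and ±100 the full control effect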
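Normalized rate constant (relative to positive and negative DMSO controls) derived from a 2 min kinetic fluorescence read after stimulation; U2OS cells expressing the 3.1 isoform via virus at 1.77 x 10^8 /mL.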
Starred values were filed as active, the others as inactive; ? = inconclusive; / = no result shown; [ ] = another dose, or the depositor's remark. Unless noted, the call rests on the fitted dose curve; in most records, active means well fitted curve in the direction sought with a large enough effect; inconclusive means small, poorly fitted or top-dose-only effect, or another doubt; inactive means no such curve, though single readings can be large; an effect the other way counts as inactive or inconclusive.

SMILES	CBFb-RUNX1 inh	VDR inhibitor	MBNL1-CUG inh	PLK1 PBD inh	KCNH2 WT inh	KCNH2 3.1 inh
Cc1c(C(=O)N(C)C)sc2nc(-c3ccccn3)[nH]c(=O)c12	/	-10.7%	?	-29.9%	-3.8	3.9
C#Cc1ccc2c(c1)C(=O)N(C)Cc1c(C(=O)OCCCOC(=O)c3ncn4c3CN(C)C(=O)c3cc(C#C)ccc3-4)ncn1-2	7.4%	2.4%	/	/	/	/
COc1ccccc1C1N=C(Nc2nc3ccccc3o2)NC2=C1C(=O)CC(C)(C)C2 (stereo unspecified)	/	-3.0%	/	/	/	/
COc1ccc(CN2C(=O)c3ccccc3C2C(=O)NC2CCC(C)CC2)c(OC)c1 (stereo unspecified)	6.2%	-12.9%	-1.7%	23.8µM*	-1.0	-0.1
Cc1ccc(-c2cc(=O)c3cc(F)ccc3[nH]2)cc1	2.5%[2.36 µM]	-2.6%	-6.9%	2.0%	4.7	-14.4
CC(C)N(C)CCOC(=O)c1ccccc1Br	-1.9%	?	/	23.8µM*	-0.4	14.4
CC/C(O)=C1\C(=O)CCCC1=NCCc1c(C)[nH]c2ccc(C)cc12	-9.7%	?	2.2%	29.9µM*	12.2	0.3
CC1CN(c2ccc(Cl)cc2[N+](=O)[O-])CCN1S(C)(=O)=O (stereo unspecified)	-2.2%	-4.7%	?	29.9µM*	2.8	5.6
CCOC(=O)c1c(C)oc2c1c(CN1CCN(C(=O)OCC)CC1)c(O)c1ccccc12	-2.0%	50.1µM*	12.7%	?	-5.1	-16.0
COc1ccc(N2CCN(c3cc(C)c4ccc(C)cc4n3)CC2)cc1	?	-21.5%	/	-8.3%	-73.7*	-102.1*
CCCN(Cc1cc2cc(C)ccc2[nH]c1=O)C(=O)c1ccccn1	5.3%	?	-7.6%	18.9µM*	-29.7	-2.4
CSc1cccc(NC(=O)c2c(Cl)cnn2C)c1	0.8%	6.5%	0.2%	-14.2%	17.6	21.5
O=C(CSc1nc2ncc(Br)cc2[nH]1)c1cccc([N+](=O)[O-])c1	-17.4%	-12.6%	?	-7.0%	-7.8	1.6
ON=C1c2cc(OCCN3CCCCC3)ccc2-c2ccc(OCCN3CCCCC3)cc21	/	?	7.1%	18.9µM*	-4.9	-20.4
CC1CCN(S(=O)(=O)c2ccc3c(c2)N(CC(=O)NC(C)(C)C)C(=O)CS3)CC1	/	-1.6%	/	/	/	/
O=S(=O)(c1ccc(F)cc1)N1CCN(c2nc(-c3ccccc3)nc3ccccc23)CC1	/	3.5%	/	/	/	/
CC[C@]12CCCN3CCc4c(n(c5ccccc45)[C@@](O)(C(=O)OC)C1)[C@@H]32	/	-3.2%	/	-5.6%	-15.0	-103.1*
Cc1cccc(NC(=O)/C(=C/c2cccc([N+](=O)[O-])c2)NC(=O)c2cccs2)c1	-4.4%	-20.2%	4.0%	-6.8%	30.9	-10.0
COc1ccc(NC(=O)c2c([N+](=O)[O-])c(C(C)(C)C)nn2C)cc1	3.8%	4.5%	9.0%	-8.8%	-12.2	-81.3*
CCOCCCNC(=O)C(c1ccccc1)N(Cc1cccs1)C(=O)c1ccc(NC(C)=O)cc1 (stereo unspecified)	/	-3.7%	/	/	/	/
CC1CCCCN1C(=O)CSc1nc(C2CC2)nc2c1cnn2-c1ccccc1 (stereo unspecified)	-0.3%	-10.5%	1.7%	26.7µM*	-11.4	1.1
O=C(Cn1c(=O)nc(-c2ccccc2F)c2cc(Cl)ccc21)Nc1ccccc1C(F)(F)F	/	10.5%	/	/	/	/
Cn1nc(-c2ccccc2)c(CO)c1Oc1ccc(F)cc1	5.8%	?	-4.5%	10.6µM*	0.8	-10.5
Cc1ccc(C(=O)OCc2cc(=O)n3nc(-c4cccs4)sc3n2)cc1	/	9.1%	/	/	/	/
O=C(Nc1nnc(N2CCCCCC2)s1)Nc1ccccc1C(F)(F)F	/	-5.7%	/	/	/	/
O=C(CCCN1C(=O)/C(=C\c2ccco2)SC1=S)Nc1ccc(O)cc1C(=O)O	/	?	5.8%	16.8µM*	-1.4	-11.9
